# In all, about 50,000 compounds went through this assay and about 800 (1.6%) showed an effect of 50% or more. This is one part of a sample in which strong results are shown more often than they occur.
# Biological target: Bcl-2-like protein 10 (Homo sapiens) (UniProt Q9HD36)
# Test: TR3 peptide-Bcl-B binding displacers, biochemical primary FP assay, phenotype converters (AID 1240);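 also: 0% = Bcl-B with tracer peptide and DMSO and 100% = tracer peptide lacking Bcl-B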
# Conditions: GST-Bcl-B / FITC-TR3 peptide fluorescence polarization; stronger effect = higher value; compound at 3.75 mg/L
# Bcl-2-like protein 10 (Homo sapiens), sequence (Q9HD36 whole entry, looked up): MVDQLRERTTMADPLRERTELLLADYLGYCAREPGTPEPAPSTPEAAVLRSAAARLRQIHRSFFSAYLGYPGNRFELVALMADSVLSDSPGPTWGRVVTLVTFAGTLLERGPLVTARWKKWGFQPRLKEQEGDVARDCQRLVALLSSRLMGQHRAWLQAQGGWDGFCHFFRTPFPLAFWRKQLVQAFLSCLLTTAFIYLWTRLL
row,SMILES,displacement
1,O=C(Nc1ccc(-c2nc3ncccc3o2)cc1)c1ccc(Br)o1,-1.9%
2,O=C1NC(=O)N(c2ccccc2)C(=O)/C1=C\c1ccc(-c2ccccc2[N+](=O)[O-])o1,2.7%
3,CC(=O)OC1CC(C)(C)N([O])C(C)(C)C1,5.8%
4,COCCNC(=O)Cc1ccc(Br)cc1,13.1%
5,Cc1ccc(/C(O)=C/c2nc3ccccc3[nH]c2=O)o1,130%
6,Cc1ccc(S(=O)(=O)Oc2cccc(/C=c3/sc4nc5ccccc5n4c3=O)c2)cc1,-0.5%
7,CCCc1[nH]n(-c2nc3ccccc3s2)c(=O)c1C=NCCc1ccccc1,-1%
8,O=C(c1cccc([N+](=O)[O-])c1)c1ccc2c(c1)C(=O)N(c1ccccc1C(=O)O)C2=O,-2.7%
9,Cc1ccc(-n2cc(/C=c3\sc4nc5cc(C)c(C)cc5n4c3=O)cn2)cc1C,-8.9%
10,COC(=O)C1=C(C)N(C)C(C)=C(C(=O)OC)C1c1ccc(Br)cc1,-10.8%
11,COc1ccc(NS(=O)(=O)c2cc(C)ccc2C)cc1,2%
12,O=C1ON=C(c2ccccc2)/C1=C/c1ccc(Br)s1,70.8%
13,CC1(O)c2ccccc2C(=O)N1Cc1ccccc1 (centres undefined),12.6%
14,COc1ccc(NC(=O)CCN2C(=O)/C(=C\c3cccc(OC)c3)SC2=S)cc1,-5.5%
15,CCc1ccc(NC(=O)c2cncc(Br)c2)cc1,15%
16,COc1ccc(C2C(C(C)=O)=C(Nc3ccccc3)CC(C)(O)C2C(C)=O)cc1 (centres undefined),1.4%
17,CCOC(=O)C1=C(C)N=c2s/c(=C\c3ccco3)c(=O)n2C1c1ccccc1OC (centres undefined),74.3%
18,O=C1C2ON(c3ccccc3)C(c3ccco3)C2C(=O)N1c1ccc(N2CCOCC2)cc1 (centres undefined),2.3%
19,O=C1S/C(=C/c2ccc(-c3cccc([N+](=O)[O-])c3)o2)C(=O)N1c1ccccc1,111%
20,O=C1CC(N(Cc2ccco2)C(=S)NCCc2ccccc2)C(=O)N1c1ccc(F)cc1 (centres undefined),27.4%
21,COc1ccc(/C=C2\C=C(c3ccc(Cl)cc3)OC2=O)c(OC)c1,25.2%
22,CCOC(=O)C1=C(O)/C(=C/c2ccccc2)SC1=Nc1cccc2ccccc12,14.5%
23,Cc1c(NC(=O)/C=C/c2cccc([N+](=O)[O-])c2)cccc1-c1nc2ncccc2o1,74.8%

row,SMILES,displacement
1,O=c1c2c(nc3cc(-c4cccc(F)c4)[nH]n13)CCS2,9.2%
2,CC(=O)NC1=NC(=O)/C(=C\c2cccs2)S1,109%
3,O=C(COc1ccc(Cl)cc1)Nc1ccc2oc(-c3ccccc3)nc2c1,-6.4%
4,COc1ccc(Cn2c(O)c(/C=C3\C=CC=N3)c(=O)[nH]c2=O)cc1,12.5%
5,Cc1ccccc1N1C(=O)c2cccc3c(N4CCCCC4)ccc(c23)C1=O,15.9%
6,O=C1c2ccccc2C(=O)c2c1cccc2S(=O)(=O)Nc1ccc(Cl)cc1,9.5%
7,CCOC(=O)C(C(=O)OCC)C(C(=O)OCC)(C(=O)OCC)C(C(=O)OCC)C(=O)OCC,2.1%
8,COc1ccc(C2CC(C(F)(F)F)n3ncc(C(=O)Nc4ccc(F)cc4F)c3N2)cc1OC (centres undefined),-1.7%
9,CCOC(=O)c1c(NC=O)sc2c1CCC/C2=N\O,148%
10,CC(=O)C(C(C)=O)c1cc(NS(=O)(=O)c2ccc(C)cc2)c2ccccc2c1O,3.6%
11,O=C(Nc1ccc2nn(-c3ccc(Cl)cc3)nc2c1)c1cccnc1,29.6%
12,Cc1cc(C)c(S(=O)(=O)NCC2CCCO2)c(C)c1 (centres undefined),-8%
13,Cc1cccn2c(=O)c(C=O)c(N3CCC(C)CC3)nc12,17%
14,CCOc1ccc(NC(=O)CC2S/C(=N\N=C(/C)c3cccc(NC(C)=O)c3)NC2=O)cc1 (centres undefined),-11%
15,O=C(Nc1cccc([N+](=O)[O-])c1)c1ccc(-c2ccc(Cl)cc2)o1,9%
16,Cc1ccc([N+](=O)[O-])cc1S(=O)(=O)N1CCOCC1,5.1%
17,CCCCOC(=O)c1cccc(NC(=O)c2cc3ccccc3oc2=O)c1,1.7%
18,Cc1nn(Cc2cccc(Cl)c2)c(N)c1-c1ccccc1,-9%
19,COc1ccc(NC(=O)CCN2C(=O)/C(=C/c3cccs3)SC2=S)cc1,82.8%
20,CC(=O)Nc1ccc2sc(C)nc2c1,12.9%
21,N#Cc1c(N)sc2c1CCN(Cc1ccccc1)C2,3.4%
22,Nc1ccc(C(=O)Nc2cccc(O)c2)cc1,11.4%
23,CC(C)(C)NC(=O)c1cc2nc(-c3ccccc3)cc(C(F)(F)F)n2n1,13%

row,SMILES,displacement
1,Cc1ccc(Cl)cc1NC(=O)C(=O)NCc1ccco1,-13.4%
2,CC(=O)Nc1ccc(S(=O)(=O)/N=C2\C=CC(=O)c3ccccc32)cc1,22.2%
3,CCc1ccc(/C=C(/C#N)c2nc(-c3ccc(Br)cc3)cs2)cc1,-3.5%
4,O=C1/C(=C/c2c3ccccc3nc3ccccc23)Sc2ccccc21,-0.5%
5,COc1ccc(C2Nc3ccccc3C(=O)N2Cc2ccccc2)cc1Cn1nc(C)c(Br)c1C (centres undefined),15.4%
6,O=C(O)CN(c1ccccc1)S(=O)(=O)c1ccccc1[N+](=O)[O-],4.7%
7,CCOC(=O)c1ccccc1NC(=O)c1ccc(N(Cc2ccc(Cl)cc2)S(C)(=O)=O)cc1,12.1%
8,CCOC(=O)C(=CNc1ccccc1C(C)C)C(=O)OCC,-7.2%
9,COc1cc(C2C3=C(CC(C)(C)CC3=O)OC3=C2C(=O)CC(C)(C)C3)cc(OC)c1OC(C)=O,-1.3%
10,COc1ccc(OC)c(/C=C2/SC(NC(C)=O)=NC2=O)c1,156%
11,CC1=C(C(=O)Nc2ccccc2)C(c2ccccc2Br)NC(=S)N1 (centres undefined),-1.9%
12,CNCCOc1nc(-c2ccccc2)cc(-c2ccccc2)n1,-7.8%
13,Nc1c(Cl)cc2c(c1Oc1ccccc1)C(=O)c1ccccc1C2=O,8.6%
14,Cc1ccc(/C=C/C(=O)Nc2cccc([N+](=O)[O-])c2)o1,10.1%
15,Cc1ccc(Cc2cnc(NC(=O)c3cccc([N+](=O)[O-])c3)s2)cc1,26.3%
16,O=C(N/N=C\c1ccc(Cl)c(Cl)c1)c1cnccn1,-7.3%
17,CC1=C(C(=O)OC(C)C)C(c2ccccc2Cl)C2=C(CCCC2=O)N1 (centres undefined),0%
18,O=C(CSc1nc2ccccc2s1)Nc1ncccn1,57.1%
19,Cc1ccc(-n2c(C)cc(C=C3C(=O)NC(=S)NC3=O)c2C)cc1C,0.1%
20,CCOC(=O)C1=C(C)N=c2s/c(=C\c3ccc(NC(C)=O)cc3)c(=O)n2C1c1ccc(OC)cc1 (centres undefined),116%
21,O=C1NC(=O)N(c2ccc(Br)cc2)C(=O)/C1=C/c1ccco1,30.1%
22,COc1ccc(Br)cc1C(=O)Nc1ccc2oc(-c3ccccc3)nc2c1,-2.9%
23,COC(=O)c1[nH]cnc1C(=O)Nc1ccc(C)cc1C(=O)c1ccccc1,-1.6%
